Experimental data as given in PubChem BioAssay (EPA / NIEHS).
Activity calls are given as the source filed them. Rule for the calls: active = hit-call score of the fitted dose curve at least 0.9, where 1 is the maximum; inactive = score below 0.9.

What follows are compounds tested on Insulin Like Growth Factor 1 (IGF1), IGF1 (gene 3479) (assay: LTEA_HepaRG_IGF1: Life Technologies and Expression Analysis (LTEA) Assay for Insulin Like Growth Factor 1 (IGF1) using HepaRG (AID 2283506)). Conditions: mRNA level, 48 h; actives raise or lower the signal.
Method: LTEA_HepaRG is a cell based, multiplexed-readout assay that uses HepaRG, a human liver cell line, with measurements taken at 48 hours after chemical dosing on a 96-well plate.LTEA_HepaRG_IGF1 is one of 102 assay component(s) measured in the LTEA HepaRG cell culture assay. It is a marker of Cell proliferation, survival, death.Data from the assay component LTEA_HepaRG_IGF1 was analyzed into 1 endpoint. This assay endpoint, LTEA_HepaRG_IGF1, was analyzed with bidirectional fitting relative to DMSO as the negative control and baseline of activity. Using a type of inducible reporter, measures of mRNA induction for gain or loss-of-signal activity can be used to understand regulation of transcription factor activity. To generalize the intended target to other relatable targets, this assay endpoint is annotated to the growth factor intended target family, where the subfamily is insulin-like.
A total of 1060 chemcials from the ToxCast library were tested in eight-point concentration-response experiments. Cell culture and cytotoxicity assays were conducted at Thermo Fisher Scientific's Custom Services facility (Madison, WI). A single lot of human HepaRG cells (Thermo Fisher Scientific, Frederick, MD) was used for the cell culture experiments. 96-well format collagen type I coated plates of human HepaRG cells were prepared using established methods. Briefly, cryopreserved HepaRG cells were thawed, plated at a density of approximately 100,000 cells/well in HepaRG Thaw, Plate, and General Purpose media (HPRG770, Thermo Fisher Scientific), and incubated for 48 hours. 0.5% DMSO was selected as vehicle control to balance the requisite need of DMSO in HepaRG cultures to maintain differentiation (for example, baseline metabolism, proportions of hepatocytes vs. cholangiocytes), while enabling further hepatic receptor pathway activation (for example, PXR and CAR) in response to chemical exposure. 48 hours after plating, the culture medium was replaced with HepaRG Serum-Free Incudtion Media. Cells were exposed to each test chemical in duplicate and maintained in CO2 incubators for another 48 hours. Chemical plates were thawed to room temperature and 200x concentrations of treatment groups were prepared. 8-point conentration-reponse curves were made with the highest exposure at 100 uM, followed by half-log dilutions, all in 0.5% DMSO. Each test plate contained variouse controls, induction positive controls (1mM phenobarbital), cytotoxicity positive controls ([…] aflatoxin B1), vehicle controls (0.5% DMSO), and total lysis controls (0.5% DMSO). Cell morphology images were taken using an Essen IncuCyte FLR automated microscope, with six 96-well plates imaged in about 24 minutes. Images were captured and exported and JPEG files. Spent culture media was transfered to black-well plates for the LDH assay, and remaining media was sorted at -80 C for later use. Cells were treated with RLT buffer and frozen until shipped for gene expression analysis. Total RNA was isolated from the cell suspension in 75 uL of Buffer RLT (Qiagen, Germantown, MD 20874) by Quintiles/Expression Analysis (Durham, NC) using a custom isolation procedure. Total RNA from each plate well was transferred to a preamplification plate. Fluidigm's 96.96 Dynamic ArrayTM (Fluidigm, Amsterdam, the Netherlands) technology was used for gene expression analyses by quantitative reverse transcription polymerase chain reaction (qRT-PCR, performed by Quintiles/Expression Analysis, Durham, NC)89. Standard TaqManTM Assays (Applied Biosystems/ThermoFisher Scientific, Foster City, CA) were used to assess the expression of 93 genes selected based on their selectivity and sensitivity to important hepatic receptors known to be modulated by environmental chemicals; importance in human hepatocyte functionality; and hepatotoxicity. […]

| Structure (SMILES) | outcome | AC50 |
| --- | --- | --- |
| CCNC(=O)NC(=O)C(C#N)=NOC | inactive | – |
| CC(C)=CC1C(C(=O)OCc2coc(Cc3ccccc3)c2)C1(C)C (stereo not given) | inactive | – |
| CCCN(CC)CC1COC2(CCC(C(C)(C)C)CC2)O1 (stereo not given) | inactive | – |
| CCCCC(O)(Cn1cncn1)c1ccc(Cl)cc1Cl (stereo not given) | – | 75.1 µM (active) |
| CS(=O)(=O)c1ccc(C(=O)C2C(=O)CCCC2=O)c([N+](=O)[O-])c1 | inactive | – |
| CCSC(=O)N1CCCCCC1 | inactive | – |
| CNC(=O)Oc1cccc2ccccc12 | inactive | – |
| Clc1cccc(C(Cl)(Cl)Cl)n1 | inactive | – |
| CCCCOCN(C(=O)CCl)c1c(CC)cccc1CC | – | 50 µM (active) |
| CCOc1nc(C(Cl)(Cl)Cl)ns1 | – | 0.965 µM (active) |
| CC1(C)C(C=C(Cl)Cl)C1C(=O)OC(C#N)c1cccc(Oc2ccccc2)c1 (stereo not given) | – | 50 µM (active) |
| COc1cc(Cl)c(OC)cc1Cl | inactive | – |
| Cc1cnc(C2=NC(C)(C(C)C)C(=O)N2)c(C(=O)O)c1 (stereo not given) | inactive | – |
| COP(=S)(OC)Oc1ccc([N+](=O)[O-])c(C)c1 | inactive | – |
| N#CN=C1SCCN1Cc1ccc(Cl)nc1 | inactive | – |
| N#Cc1c(Cl)cccc1Cl | inactive | – |
| Clc1nc(Cl)nc(Nc2ccccc2Cl)n1 | inactive | – |
| N#Cc1c[nH]cc1-c1cccc2c1OC(F)(F)O2 | inactive | – |
| CC(C)Nc1nc(Cl)nc(NC(C)C)n1 | inactive | – |
| Nc1c(Cl)c(F)nc(OCC(=O)O)c1Cl | inactive | – |

| Structure (SMILES) | outcome | AC50 |
| --- | --- | --- |
| CC(C)NC(=O)N1CC(=O)N(c2cc(Cl)cc(Cl)c2)C1=O | – | 3.79 µM (active) |
| COP(=S)(OC)SCn1nnc2ccccc2c1=O | inactive | – |
| CC(C)C1(C)N=C(c2ncccc2C(=O)O)NC1=O (stereo not given) | inactive | – |
| COC(=O)NS(=O)(=O)c1ccc(N)cc1 | inactive | – |
| COP(=O)(OC)O/C(C)=C/C(=O)N(C)C | inactive | – |
| COCc1cnc(C2=NC(C)(C(C)C)C(=O)N2)c(C(=O)O)c1 (stereo not given) | inactive | – |
| COc1ccc(-c2ccccc2)cc1NNC(=O)OC(C)C | inactive | – |
| Cc1cc(C)nc(Nc2ccccc2)n1 | inactive | – |
| COC(=O)c1c(C(F)F)nc(C(F)(F)F)c(C2=NCCS2)c1CC(C)C | inactive | – |
| Nc1cnn(-c2ccccc2)c(=O)c1Cl | inactive | – |
| OC(c1ccc(Cl)cc1)(c1ccc(Cl)cc1)C(Cl)(Cl)Cl | – | 50 µM (active) |
| CCN(CC)c1nc(C)cc(OP(=S)(OC)OC)n1 | inactive | – |
| CC(C)N1C(=O)N(c2ccccc2)CSC1=NC(C)(C)C | – | 59.9 µM (active) |
| CCOC(=O)C(C)OC(=O)c1cc(Oc2ccc(C(F)(F)F)cc2Cl)ccc1[N+](=O)[O-] (stereo not given) | – | 21 µM (active) |
| CCCCC(C#N)(Cn1cncn1)c1ccc(Cl)cc1 (stereo not given) | – | 68.7 µM (active) |
| CSC(=O)c1c(C(F)F)nc(C(F)(F)F)c(C(=O)SC)c1CC(C)C | – | 66 µM (active) |
| O=C(O)c1c(Cl)ccc2cc(Cl)cnc12 | inactive | – |
| COCC(=O)N(c1c(C)cccc1C)C(C)C(=O)OC (stereo not given) | inactive | – |
| CC(C)Oc1cccc(NC(=O)c2ccccc2C(F)(F)F)c1 | – | 80.9 µM (active) |
| CNC(=O)N(C)c1nnc(C(C)(C)C)s1 | inactive | – |
